This is a sample that favours compounds with a hit; in the whole collection about 32% have one here.
PostGolgi yeast – growth inhibition of a yeast mutant, post-Golgi transport screen. post-Golgi transport phenotypic cell assay. inhibition, % at 10 µM. 0.9% of 98,000 active;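 further: yeast cells grown in 1536-well plates; yeast grown about 18 h at 30C before absorbance read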
CYP2C19 activ – cytochrome P450 2C19 (human) activation. P33261. recombinant CYP2C19, luciferin-H EGE luminescence; stronger effect = higher value; 0 = fully inhibited enzyme, 1 = untreated enzyme. activation factor at 5 µM. 96,000 tested, under 10 active. AID 1025;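 active means activation factor of at least 2 at 5 µM in the primary screen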
Target sequence (P33261 whole entry, looked up): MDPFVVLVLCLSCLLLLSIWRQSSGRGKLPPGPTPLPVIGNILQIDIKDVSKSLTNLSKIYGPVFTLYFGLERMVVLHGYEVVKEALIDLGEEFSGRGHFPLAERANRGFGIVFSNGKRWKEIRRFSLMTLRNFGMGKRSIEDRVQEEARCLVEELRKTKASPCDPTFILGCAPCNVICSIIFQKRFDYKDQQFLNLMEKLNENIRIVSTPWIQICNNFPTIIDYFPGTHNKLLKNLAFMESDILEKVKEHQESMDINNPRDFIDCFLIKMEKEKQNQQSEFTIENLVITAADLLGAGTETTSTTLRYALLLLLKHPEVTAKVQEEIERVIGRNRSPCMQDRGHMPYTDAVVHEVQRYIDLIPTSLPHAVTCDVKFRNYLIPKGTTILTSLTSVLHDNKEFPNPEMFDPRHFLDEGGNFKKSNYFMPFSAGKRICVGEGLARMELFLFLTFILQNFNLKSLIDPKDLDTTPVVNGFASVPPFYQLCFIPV
CYP2C9 inh – human CYP2C9 inhibition. CYP2C9 Supersomes, luciferin-H conversion, luminescence. inhibition, % at 5 µM. 20% of 96,000 active. AID 777;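 active means blocking of liver enzyme CYP2C9 beyond about 50% at 5 µM, limit read from the data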
CYP2C9 activ – increases human cytochrome P450 2C9 activity. AID 1024. 1.4% of 96,000 active. P11712. recombinant CYP2C9, luciferin-H conversion, luminescence; stronger effect = higher value; factor 1 = untreated enzyme, 0 = blocked. activation factor at 5 µM;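 active means activation factor of 2 or more for CYP2C9 at a 5 µM dose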
PostGolgi ctrl – yeast control strain growth, post-Golgi counter-screen; efflux-deficient yeast background strain, growth absorbance A615, 16 h; inhibition, % at 10 µM; 5% of 98,000 active
CYP2C19 inh – blocks human cytochrome P450 2C19; CYP2C19 Supersomes, luciferin-H EGE luminescence, 30 min; 21% of 96,000 active; inhibition, % at 5 µM;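 active means CYP2C19 inhibition above a set limit at 5 µM in the primary screen, cut at about 50% in these data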
Large screens that a line does not name were inactive. Unless noted, no stated cut-off is given here; in the data, active means inhibition above about 30%; inactive means the rest.

CCS(=O)(=O)N1CCCC(c2nc(-c3cccc(OC)c3)no2)C1 (stereo not drawn)	none
CC1CN(CCCCOc2ccc(C(C)C)cc2)CC(C)O1 (stereo not drawn)	PostGolgi yeast 97, PostGolgi ctrl 53
CCC(C)Sc1nc2c(c(=O)[nH]c(=O)n2C)n1C (stereo not drawn)	none
Cc1ccc(CNC(=O)c2cc3c(C)nc4ccccc4c3o2)cc1	none
O=C(CN1CCCCC1)Nc1cccc(-n2cnnn2)c1	none
CC(C)(C)Nc1nc(Oc2ccc(=O)n(-c3ccccc3)n2)nc(N2CCOCC2)n1	CYP2C9 inh 68, CYP2C19 inh 54
COC(=O)C1=C(C)N(Cc2ccc(C)cc2)C(=O)/C1=C\c1ccc(O)c(OC)c1	CYP2C9 inh 92, CYP2C19 inh 52
CCCN1C2=NCCN2c2cc(C)c(C)cc21	none
Cc1cn(C(=O)CN2C(=O)c3ccccc3C2=O)c(C)n1	none
C=CCn1c(NCc2ccccc2)nc2ccccc21	none
COc1ccc(-n2c(SCC(=O)Nc3nccs3)nnc2-c2ccoc2C)cc1	CYP2C9 inh 62, CYP2C19 inh 75
Cc1ccc(CCN2CC(C(=O)NCCCN3CCCCCC3)CC2=O)cc1 (stereo not drawn)	none
Cn1cc(CC(=O)NCCCN2CCCC2=O)c2ccccc21	CYP2C9 activ 2.4
CNC(=O)C1=C(C)Nc2nc3ccccc3n2C1c1cccc(OC)c1 (stereo not drawn)	none
C=C(C)Cn1c(COc2ccccc2)nnc1SCC(=O)O	none
COc1ccccc1-n1c(SCC(N)=O)nnc1-c1ccccc1	none
COc1ccc(S(=O)(=O)NC2CCCC2)cc1Br	CYP2C9 activ 2.4, CYP2C19 inh 97
Cc1cc(NCCCN2CCOCC2)n2ncc(-c3ccccc3)c2n1	CYP2C9 inh 88
O=C(CCN1C(=O)S/C(=C\c2ccccc2)C1=O)Nc1ccc(S(=O)(=O)Nc2nccs2)cc1	CYP2C9 inh 65
CCCCn1c(=O)c(Cc2ccccc2)c(O)c2ccccc21	none
CC(OC(=O)c1cc(=O)[nH]c2ccccc12)c1ccccc1 (stereo not drawn)	CYP2C9 inh 54.0
CCCCN(CCCC)C(=O)CSc1nnc2n(C)c(=O)c3c4c(sc3n12)CCCC4	PostGolgi ctrl 34 (no result: CYP2C19 activ, CYP2C9 inh, CYP2C9 activ, CYP2C19 inh)
CC(=O)OCc1c(C(F)(F)F)nn(C)c1Sc1ccccc1	CYP2C19 inh 89.7
CCOC(=O)C(CC)n1nc(C)n2c(cc3occc32)c1=O (stereo not drawn)	CYP2C9 inh 71.2
C=CCn1c(-c2cccn(Cc3ccc(Cl)cc3)c2=O)n[nH]c1=S	none
Cc1ccc(CNC(=O)CCS(=O)(=O)c2cccc3nonc23)cc1	none
O=C(OCc1nnc(-c2ccccc2)o1)c1ccc2c(c1)OCCO2	CYP2C9 inh 58
Cn1c(CCNC(=O)c2ccco2)nc2cc(NS(=O)(=O)c3ccc(Cl)cc3)ccc21	CYP2C9 inh 98, CYP2C19 inh 89
O=C(NCc1ccc(F)cc1)C1C2C=CC3(CN(Cc4cccnc4)C(=O)C13)O2 (stereo not drawn)	none
O=C(CCn1cnc2ccccc2c1=O)Nc1ccc(Cl)c(Cl)c1	none
Cc1ccc(S(=O)(=O)Nc2nc(C)c(NC(=O)OCCCl)s2)cc1	CYP2C9 inh 89.0
Cc1c(C(=O)Nc2nnc(C(F)(F)F)s2)oc2ccccc12	CYP2C9 inh 63 (no result: PostGolgi yeast, PostGolgi ctrl)
CCN(CCCNS(=O)(=O)c1ccc2c(c1)oc(=O)n2C)c1cccc(C)c1	CYP2C19 inh 59
CCCc1nc2c(o1)CC(CC(C)SCC)CC2=O (stereo not drawn)	CYP2C19 inh 51.2
CCN(CCCNC(=O)CN(C)S(=O)(=O)c1cccc2nsnc12)c1cccc(C)c1	CYP2C9 inh 74
Cn1c(SCc2c(Cl)cccc2Cl)nc(C(F)(F)F)cc1=O	none
COCC(C)NC(=O)c1cc(-c2ccc(O)cc2)on1 (stereo not drawn)	CYP2C9 activ 2.4
COCCn1c(=S)[nH]c2ccc(N(C)C)cc2c1=O	CYP2C19 inh 52
CCCCN1C(=O)Cc2c1nc(N)c1c(N)nc(N(CCC)CCC)c(C#N)c21	none
CCN1CCN(Cc2cc(=O)oc3cc(C)cc(C)c23)CC1	none
O=C(CC1NC(=O)NC1=O)Nc1cccc2ccccc12 (stereo not drawn)	none
O=C(Oc1ccc2ccccc2c1Br)N1CCCCCC1	none
CS(=O)(=O)N(CC(=O)NCc1ccc2c(c1)OCO2)c1ccccc1	none
CCSc1nnc2n1C(C)(C)Cc1ccccc1-2	none
COc1ccccc1CN(Cc1cc2cc(C)cc(C)c2[nH]c1=O)Cc1nnnn1CC1CCCO1 (stereo not drawn)	CYP2C9 inh 56, CYP2C19 inh 63
Cc1n[nH]c(C)c1-c1nc2ccccc2[nH]1	none (no result: CYP2C19 activ, CYP2C9 inh, CYP2C9 activ, CYP2C19 inh)
CC(C)CC(=O)Nc1nc(=S)ss1	CYP2C9 inh 69
CCOC(=O)C1=C(C)Nc2nnnn2C1c1cccnc1 (stereo not drawn)	none
CCN(CC)C(=O)CN(C#N)c1nc(NC(C)C)nc(NC(C)C)n1	none
CCc1cc2c(SCC(=O)O)ncnc2s1	none
CCn1c(C)c(/C=N/Nc2nc3ccccc3s2)c2ccccc21	none
COc1ccccc1-c1nnc(NC(=O)C(C)SC2=NCCS2)s1 (stereo not drawn)	PostGolgi ctrl 38
O=C(CC1SC(=O)N(c2ccccc2)C1=O)Nc1ccccc1 (stereo not drawn)	none
c1ccc(C2(CNc3ccccn3)CCCC2)cc1	CYP2C19 inh 55
CCOC(=O)C1C(=O)C(C(C)=O)C(=O)CC1CC(C)SCC (stereo not drawn)	none
N#Cc1cc(C#N)c(N2CCN(c3ccccn3)CC2)nc1N	CYP2C19 inh 65
CNC(=S)N1CCN(c2ccc(OC)cc2)CC1	CYP2C19 inh 70
Cn1c(NC(=O)CCC2CCCCC2)cc(=O)n(C)c1=O	CYP2C9 inh 66.6, CYP2C19 inh 74.2
O=C(NC12CC3CC(CC(C3)C1)C2)N1CCC(n2nnc3ccccc32)CC1	CYP2C19 inh 78
O=S(=O)(NCC1CCCO1)c1ccc(Oc2ccccc2)cc1 (stereo not drawn)	CYP2C9 inh 82.7, CYP2C19 inh 95.3
CCOC(=O)c1cnn(-c2ccccc2)c1NC(=O)c1ccc(C)cc1	none
c1ccc2nc(-c3ccc(N4CCOCC4)cc3)ccc2c1	none
CC(C)n1c(N2CCN(C(=O)c3cccs3)CC2)nc2ccccc21	CYP2C9 inh 58.5, CYP2C19 inh 50.9
CSc1cccc(NC(=O)CN(C)S(=O)(=O)c2ccc(F)cc2)c1	CYP2C19 inh 63
O=C(Nc1c(C(=O)NCc2ccco2)cnn1-c1ccccc1)c1cccc(F)c1	CYP2C9 inh 87, CYP2C19 inh 67 (no result: PostGolgi yeast, PostGolgi ctrl)
O=C(Nc1cnc2sc3c(n2c1=O)CCCC3)c1ccc(F)cc1	none
Cc1nn(-c2ccccc2)c2c1P(=O)(O)/C(=C1\N(C)c3ccccc3C1(C)C)C=N2	none
